Screening results (PubChem)
The list is not random: actives were taken first. Their share in the collection is about 19%.
TDP1 cell CPT: growth inhibition of DT40 Tdp1-/-;hTDP1 cells with camptothecin (screen for TDP1 inhibitors) | chicken DT40 Tdp1-/-;hTDP1 cells + 20 nM CPT, ATP luminescence, 48 h | Potency, µM (highest dose often 46.2 µM), for inactives: at the highest dose activity change, negative = growth inhibition, hits mostly inhibitors | 420,000 tested, 12% active; further: potency means the concentration at half of the fitted maximal effect; on the % scale 0 is the no-effect control and ±100 the full control effect; nearly all actives have a fitted effect of over 55% in size
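Cell growth measured by CellTiter-Glo luminescence after a minimum 48 h, 37 C compound exposure with 20 nM CPT in Tdp1-knockout DT40 cells stably expressing hTDP1, seeded 400/well; qHTS titration format.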
TGFb inhibitor: TGF-b pathway inhibition; Potency, µM (doses to about 46.1 µM), for the others: top-dose activity, negative = inhibition, actives largely listed as inhibitors; HepG2 CAGA-GFP TGF-b/SMAD3 reporter, GFP fluorescence, 18 h; TGF-beta stimulated, 500 pg/mL final; 410,000 tested, 1.2% active; AID 588855; further: potency means the concentration at half of the fitted maximal effect; on the % scale 0 is the no-effect control and ±100 the full control effect; nearly all actives have a fitted effect of over 65% in size
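Smad-responsive CAGA-GFP expression was quantified in HEPG2 cells exposed to compounds and 500 pg/mL final TGF-beta for 18 h at 37 degrees C; unstimulated wells defined full inhibition.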
DT40 TDP1 no CPT: qHTS for Inhibitors of human tyrosyl-DNA phosphodiesterase 1 (TDP1): qHTS in cells in absence of CPT; DT40 Tdp1-/- hTDP1 cells, no CPT, ATP luminescence, 48 h; Potency, µM (series often up to 46.2 µM), inactives show at the highest dose activity change, negative = growth inhibition, usual class: inhibitors; 420,000 tested, 15% active; AID 686978, 2013; further: potency means the concentration at half of the fitted maximal effect; on the % scale 0 is the no-effect control and ±100 the full control effect; nearly all actives have a fitted effect of over 55% in size
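Luminescent ATP content (CellTiter-Glo) served as the growth readout. Knockout chicken DT40 cells expressing human TDP1 were exposed to compounds without camptothecin for a minimum 48 hr at 37 °C.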
HepG2 tox: HepG2 cytotoxicity, counter-screen for TGF-b inhibitors; HepG2 CAGA-GFP viability, ATP luminescence, 18 h; Potency, µM (series often up to 46.1 µM), for inactives: at the highest dose activity change, negative = cytotoxicity, hits mostly cytotoxic; 410,000 tested, 0.76% active; further: potency means the concentration at half of the fitted maximal effect
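CellTiter-Glo luminescence gave cytotoxicity after 18 hours at 37 degrees C. The cells were HepG2 CAGA-GFP in 1% FBS DMEM, stimulated with 500 pg/mL TGF-beta after compound addition. %Activity was normalised to no-cell wells (complete cell-killing) and DMSO (no toxicity), and curves were fitted and classified.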
IL1B secr inh: inflammasome signaling inhibition, IL-1 beta readout. THP-1 LPS/ATP IL-1B secretion, AlphaLISA, 16 h; active compounds read low. 360,000 tested, 4.7% active. activity change, % at 57.5 µM; in the data active means activity change below about -50%; inconclusive means mostly about -30% to -49%; further: on the % scale 0 is the no-effect control and ±100 the full control effect
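Secreted IL-1B measured by AlphaLISA bead assay after 16 h compound exposure of THP-1 cells; compounds (final up to 57.5 uM) added 1 h before LPS (250 ng/mL) and ATP (1.25 mM) stimulation; lower signal means less secretion.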
S-ASM inh: blocks human secretory acid sphingomyelinase | P17405 | placental ASM, HMU-PC fluorogenic substrate, 60 min | Potency, µM (top dose mostly 57.5 µM), for the others: top-dose activity change, negative = inhibition, hits mostly inhibitors | 340,000 tested, 0.006% active; further: potency means the concentration at half of the fitted maximal effect
Target sequence (P17405 47-631 limits assumed): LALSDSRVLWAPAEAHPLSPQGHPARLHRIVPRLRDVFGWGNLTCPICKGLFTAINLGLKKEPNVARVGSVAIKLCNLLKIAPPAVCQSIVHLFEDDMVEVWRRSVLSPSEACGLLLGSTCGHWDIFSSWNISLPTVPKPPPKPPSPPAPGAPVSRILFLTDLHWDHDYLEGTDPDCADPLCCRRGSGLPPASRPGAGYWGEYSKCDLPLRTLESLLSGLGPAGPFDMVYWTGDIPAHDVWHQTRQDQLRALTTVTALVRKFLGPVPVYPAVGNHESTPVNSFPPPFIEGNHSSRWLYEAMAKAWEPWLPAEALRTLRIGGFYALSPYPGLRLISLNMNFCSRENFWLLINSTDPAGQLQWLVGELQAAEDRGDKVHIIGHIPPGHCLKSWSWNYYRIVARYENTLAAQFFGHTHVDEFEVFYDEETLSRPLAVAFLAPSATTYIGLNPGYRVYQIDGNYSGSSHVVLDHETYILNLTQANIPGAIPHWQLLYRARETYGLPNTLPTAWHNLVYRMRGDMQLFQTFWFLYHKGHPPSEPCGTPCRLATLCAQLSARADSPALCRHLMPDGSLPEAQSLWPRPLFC
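Steps: dispense placental human ASM, pin compound, wait 10 min at room temperature, add HMU-PC0 substrate at 9 uM final, incubate 60 min at 37 °C, add stop solution raising pH to 10, read fluorescence.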
* hit, by the source's call; ? = inconclusive; · = no result shown. Unless noted, the call rests on the fitted dose curve; in most records, active means well fitted curve in the direction sought with a large enough effect; inconclusive means small, poorly fitted or top-dose-only effect, or another doubt; inactive means no such curve, though single readings can be large; an effect the other way counts as inactive or inconclusive.

SMILES	TDP1 cell CPT	TGFb inhibitor	DT40 TDP1 no CPT	HepG2 tox	IL1B secr inh	S-ASM inh
Cc1cc(CSc2ccccc2)ccc1NC(=O)c1ccc(C)c([N+](=O)[O-])c1	-14%	-12%	18µM*	-32%	53	2%
CCOC(=O)c1cccc(S(=O)(=O)N(CCO)Cc2cc3cc(OC)ccc3[nH]c2=O)c1	-16%	-21%	-7%	-9%	0	41%
CCc1ccc(OCC(=O)N/N=C(\C)c2ccc(-n3ccnc3)cc2)cc1	?	-14%	16µM*	-10%	-21	-3%
CCOC(=O)C1C(C(=O)NN)C1C(=O)Nc1ccccc1 (stereo not given)	4%	13%	-26%	-20%	1	-3%
CCC(C)NC(=O)c1cnn(-c2ccc(Cl)cc2)c1C1CCN(C(=O)OC(C)(C)C)CC1 (stereo not given)	?	-28%	?	-11%	·	·
CC(=O)c1ccc(NC(=S)N2CCN(c3cccc(Cl)c3)CC2)cc1	?	11%	?	5%	-24	-9%
COc1ccc(OC)c(S(=O)(=O)NCCc2csc(-c3cccnc3)n2)c1	-7%	-2%	-14%	3%	-2	3%
Cc1ccc(-c2nc3ccc(Cl)cn3c2Cc2cccc(F)c2)cc1	21µM*	-11%	?	-11%	-14	·
OC(Cc1cccnc1)c1ccccc1 (stereo not given)	-2%	-1%	2%	5%	-6	2%
CCOc1cccc(C(=O)N(Cc2ccc(N(C)C)cc2)CC2CCCO2)c1 (stereo not given)	15µM*	?	16µM*	-2%	·	·
O=C(Nc1cccc(S(=O)(=O)C(F)F)c1)c1ccc(Cl)c(S(=O)(=O)N2CCOCC2)c1	16µM*	?	18µM*	-36%	-63*	-11%
Cc1ccc(NC(=O)c2ccccc2)cc1C	0%	?	-11%	-12%	-3	0%
Cc1ccc(OCCC(=O)OCC(=O)N2CCN(S(=O)(=O)c3ccc(Cl)cc3)CC2)cc1	?	-10%	?	0%	-59*	-1%
Cc1c(C)c(C)c(C(=O)CCc2cccc(NC(=O)CCC(=O)O)c2)c(C)c1C	-28%	-5%	?	-13%	15	-1%
Brc1cccc(C2Nc3cccc4cccc(c34)N2)c1	?	6%	-19%	1%	2	-1%
CC(=O)c1ccccc1NC(=O)COc1ccc(N(C)S(=O)(=O)c2ccc(C)c(C)c2)cc1	21µM*	-6%	12µM*	-12%	47	-1%
CCOc1ccc(OCCC(=O)OCC(=O)Nc2cc(OCC)c(N3CCOCC3)cc2OCC)cc1	18µM*	18%	26µM*	0%	-13	0%
N#CC1=C(N)Oc2ccc3ccc(O)cc3c2C1c1cccnc1 (stereo not given)	-6%	-8%	-17%	4%	40	1%
CCC(C)c1c(O)nc(SCC(=O)N2CCCCCC2)[nH]c1=O (stereo not given)	8%	-21%	-14%	-15%	-51*	0%
CCNCc1cc(Cl)c(OCc2ccccc2)c(OCC)c1	?	?	?	-44%	-93*	0%
COc1ccc(CNC(=O)Nc2cccc(C)c2)cc1	0%	7%	1%	4%	3	1%
Cc1ccc(-c2csc3ncn(CC#N)c(=O)c23)cc1C	-19%	0%	?	-24%	-3	-4%
CCOc1ccc(CNC(=O)C2CCN(S(=O)(=O)N3CCCCC3)CC2)cc1	?	?	?	-6%	·	·
CC(=O)c1cccc(S(=O)(=O)NC2CCSc3ccccc32)c1 (stereo not given)	?	-13%	12µM*	-6%	36	-17%
Cc1ccc(Cn2ccc(NC(=O)c3cc(CC(C)C)on3)n2)cc1	?	12%	21µM*	-1%	11	-2%
SMILES	TDP1 cell CPT	TGFb inhibitor	DT40 TDP1 no CPT	HepG2 tox	IL1B secr inh	S-ASM inh
O=C(O)/C(=C\c1cn(-c2ccccc2)nc1-c1cccnc1)NC(=O)c1ccccc1	-10%	13%	24%	-3%	0	5%
O=C(Nc1ccccc1)OCCN1CCN(Cc2ccccc2)CCC1=O	2%	-1%	-11%	-20%	-5	0%
CNC(=O)c1c(NC(=O)c2nc(SCc3ccc(C)cc3)ncc2Cl)sc2c1CCCC2	1%	-11%	-15%	10%	·	·
O=S1(=O)N=C(N/N=C/c2ccc(Br)o2)c2ccccc21	-4%	-1%	-6%	-12%	-15	-8%
COc1ccc(C(c2nnnn2-c2c(C)cccc2C)N2CCN(C/C=C/c3ccccc3)CC2)cc1 (stereo not given)	?	-24%	?	-14%	19	·
CCN(C(=O)COC(=O)c1ccc(OCc2c(C)noc2C)cc1)c1ccccc1	?	6%	13µM*	-18%	-17	-4%
CN(C)CCC(=O)N1c2ccccc2Sc2ccc(Cl)cc21	-7%	-15%	-28%	-13%	-59*	1%
CC(C)(C)[C@H]1C=C(C(=O)N2CCN(Cc3ccc4c(c3)OCO4)CC2)O[C@@H](OCCCCO)C1	?	?	-18%	1%	?	0%
Cc1ccccc1Nc1nnc(SCC2CCCCO2)s1 (stereo not given)	?	11%	18µM*	-9%	?	-1%
CCn1c(=O)n(CC)c2cc(N3CCCC3)c(NC(=O)c3ccc(F)cc3)cc21	23µM*	7%	18µM*	9%	49	5%
O=C(NC(=S)Nc1ccc(Oc2ccccc2)cc1)c1ccc(Cl)cc1	?	?	23µM*	-13%	-54*	-2%
Cc1ccc(NS(=O)(=O)c2ccc3c(c2)n(C)c(=O)n3C)c(C)c1	?	-11%	?	5%	-54*	1%
COC(=O)c1cc(OC)c(OC)cc1NCC(=O)Nc1ccc(OC)c(OC)c1	21µM*	-7%	13µM*	-8%	7	209%
